Structures are written as SMILES. Hit rate of the full screen: of about 310,000 compounds, about 2,600 (0.84%) were called active.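 Rule for the calls: active = fluorescence ratio B-score at or below minus 3 SD of library scores, with starting-brightness B-score within 2 SD (cut at about -4.2 in these data); inactive = the rest.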 Many of the other results were omitted from the sample, so actives are more common in it than they were.

Chain of Inward rectifier potassium channel 2 (Mus musculus) (P35561 whole entry, looked up): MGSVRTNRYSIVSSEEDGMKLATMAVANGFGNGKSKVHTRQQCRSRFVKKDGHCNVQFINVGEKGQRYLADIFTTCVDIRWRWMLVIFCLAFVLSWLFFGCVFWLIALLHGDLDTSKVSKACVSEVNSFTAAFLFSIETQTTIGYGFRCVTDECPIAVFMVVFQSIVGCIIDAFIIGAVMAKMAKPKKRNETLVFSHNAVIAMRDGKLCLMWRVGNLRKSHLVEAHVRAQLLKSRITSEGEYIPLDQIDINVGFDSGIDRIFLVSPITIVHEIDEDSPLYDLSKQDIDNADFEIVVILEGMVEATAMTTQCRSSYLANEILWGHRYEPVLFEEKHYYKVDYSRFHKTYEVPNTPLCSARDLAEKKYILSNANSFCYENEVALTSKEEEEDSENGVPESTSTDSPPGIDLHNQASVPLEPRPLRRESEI

The test addresses Inward rectifier potassium channel 2 (Mus musculus) (UniProt P35561). Put plainly: inhibitors of mouse Kir2.1 inward-rectifier potassium channel (AID 1672).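 Note: channel flux triggered by added potassium and thallium sulfate stimulus; B-score of peak minus minimum fluorescence over baseline after thallium stimulus; more negative B-score means stronger Kir2.1 block with less thallium influx.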 The note with it: HEK293-Kir2.1, FluxOR thallium flux fluorescence; at 10 µM; hits give low values.
As for `CCCCCCCCCCOC(=O)Cn1c(COc2ccc(C)cc2)[n+](C)c2ccccc21`, the B-score was -17.5 (active). With `COc1ccc(-c2nnc(SCC(=O)Nc3cccnc3Cl)n2C)cc1`, the B-score was -1.29 (inactive). Take `CC1COc2ccccc2N1S(=O)(=O)c1ccccc1` (stereo not given): the B-score is -8.7 (active). Then `CC(=O)NC(C)c1nc2ccccc2n1Cc1ccccc1F` (stereo not given), with -2.56 (inactive). With `O=C(CSc1nnc(-c2cccnc2)n1Cc1ccco1)c1ccc(Cl)cc1`, the B-score was -3.48 (inactive). For the molecule `Cc1ccc(C(C)C)cc1OCCN1CCCC1`, the B-score was -1.08 (inactive). On to `CC(C)(C)CC(C)(C)NCC(O)COCCOc1ccc(Br)cc1` (stereo not given), for which the B-score is -6.18 (active). Turning to `COc1cccc(CC2(CO)CCCN(Cc3nc(-c4cccs4)oc3C)C2)c1` (stereo not given), the B-score is -0.22 (inactive). On to `CCCNC(=O)CSc1nc(Cc2ccccc2)nc2ccccc12`, for which the B-score was -5.07 (active). As to `CCc1nc(SCC(=O)NNC(=O)c2ccc(C)cc2)c2ccccc2n1`, the B-score is -1.13 (inactive).

For the molecule `CCCOc1ccc(C(=O)C(CCC(CNCC)C(=O)c2ccc(OCCC)cc2)CNCC)cc1` (stereo not given), the B-score was -6.16 (active). Then `O=C(CCl)NNc1nc(-c2ccccc2)c2cc(Cl)ccc2n1`, with 0.44 (inactive); and `CCOC(=O)c1c(C)[nH]c(C(=O)OCC(=O)N2CCCC2=O)c1C`, with -0.25 (inactive); and `O=C(COC(=O)Cc1c[nH]c2ccccc12)NCCc1ccccc1`, with -1.86 (inactive).

`O=C(CSc1ccccc1)Nc1cc(Cl)ccc1Oc1ccccc1`: the B-score is -1.22 (inactive). `OCCNCCOc1ccc(Cl)c(Cl)c1`: the B-score is 0.04 (inactive). For the molecule `CC(C)NC(=S)N1CCN(C(c2ccccc2)c2ccccc2)CC1`, the B-score was 0.81 (inactive). In the case of `COc1ccc(C(=O)Nc2cccc(NC(=O)c3ccc(OC)cc3OC)n2)c(OC)c1` it was 1.64 (inactive); in that of `COc1ccc(N(Cc2ccccc2)S(=O)(=O)c2cccc(C(=O)O)c2)cc1`, -0.29 (inactive). On to `COc1ccc(CN2CCN(Cc3ccc(OC)c(OC)c3OC)CC2)cc1`, for which the B-score is 0.47 (inactive). For `O=C(CSc1nc2ccccc2c(=O)n1CCCO)N1CCc2ccccc21`, the B-score is 0.73 (inactive). With `CC(C)(C)c1cc2cccnc2n1Cc1cccc(F)c1`, the B-score was -5.77 (active). For the molecule `CC1CN(CCCOc2ccccc2-c2ccccc2)CC(C)O1` (stereo not given), the B-score was -4.04 (inactive).

Regarding `CC(C)(C)NCCCOc1ccc(Cl)cc1C(C)(C)C`, the B-score was -3 (inactive). For `CN(/N=C/c1ccccc1)C(=S)c1ccccc1`, the B-score is 1.83 (inactive). Take `COc1ccc(F)c(-c2nc(CN3CCC(c4ccccc4)CC3)c(C)o2)c1`: the B-score was -6.63 (active). `COc1ccccc1CC(=O)NCCc1c[nH]c2ccccc12`: the B-score is -0.19 (inactive).

With `Cc1ccn2c(=O)nc(SCC(=O)NCc3ccc4c(c3)OCO4)nc2c1`, the B-score is -1.61 (inactive). Take `CC1(C)CC(N2CCN(C(c3ccccc3)c3ccccc3)CC2)=CC(=[N+]2CCCCC2)C1`: the B-score was -9.72 (active). Turning to `CCCCOc1ccc(C(=O)NCc2ccncc2)cc1`, the B-score was 0.24 (inactive). Regarding `Cc1nc2ccc(C(=O)N(C)CC3CCCN(CCc4ccc(Cl)cc4)C3)cc2[nH]1` (stereo not given), the B-score is -1.32 (inactive). Take `O=C1c2ccccc2C(=O)c2c1cccc2N1CCN(C/C=C/c2ccccc2)CC1`: the B-score is 1.06 (inactive). For `Cc1ccc2nc3n(c(=O)c2c1)CCC3`, the B-score was -2.3 (inactive). As to `COc1ccccc1NC(=O)COC(=O)c1ccccc1SCC(=O)N1CCCC1`, the B-score was 1.77 (inactive). With `Cc1ccc(-n2c(Cc3cccs3)nnc2SCC(=O)OC(C)C)cc1`, the B-score is -2.12 (inactive). On to `CC(=O)C12CC(C)=C(C)CC1CC1C3CCC4=CC(=O)CCC4(C)C3CCC12C` (stereo not given), for which the B-score was 0.6 (inactive). On to `CCn1c(Cc2cccs2)nnc1SCC(=O)c1ccc(C)cc1`, for which the B-score is -4.88 (active). For the molecule `CCCOc1ccc(C(=O)CCC(=O)OC(C)C(=O)Nc2ccc(NC(C)=O)cc2)cc1` (stereo not given), the B-score is 0.42 (inactive). Take `O=C(NNC(=O)c1ccc(-c2ccccc2)cc1)Nc1ccccc1`: the B-score was -0.44 (inactive). Then `O=C(NCc1ccncc1)c1ccc(NS(=O)(=O)c2cccc([N+](=O)[O-])c2)cc1`, with 0.45 (inactive); and `O=C(NCCC1CCCCN1S(=O)(=O)c1cccs1)C(=O)Nc1ccc(F)cc1F` (stereo not given), with -1.66 (inactive).

Regarding `O=C(c1cc(-c2ccco2)nc2ccccc12)N(Cc1nnc(-c2ccc(Cl)cc2)o1)C1CC1`, the B-score is -1.19 (inactive).

`O=C1Nc2cc(C(=O)N3CCC(N4CCCCC4)CC3)ccc2S/C1=C\c1ccccc1`: the B-score is -5.53 (active). As to `CCOc1ccc(S(=O)(=O)N2CCC(C(=O)OCc3ccc(OC)cc3)CC2)cc1`, the B-score was -1.22 (inactive). In the case of `COc1cc(S(=O)(=O)N2CCN=C2c2ccccc2)ccc1Cl` it was -5.41 (active). Take `OC(COc1ccc(Br)cc1)CN1CCCC1` (stereo not given): the B-score is -0.51 (inactive).

`COc1cc(/C=N/NC(=O)c2cc(-c3ccccc3C)nc3ccccc23)cc(OC)c1O`: the B-score is 0.05 (inactive). In the case of `COc1ccccc1CCNC(=O)C(=O)NCCC1CCCCN1S(=O)(=O)c1cccs1` (stereo not given) it was -1.17 (inactive).

Take `Cc1ccc(S(=O)(=O)N2CCC(C(=O)NCCC3=CCCCC3)CC2)cc1C`: the B-score is 0.61 (inactive). Take `CCOc1ccc(S(=O)(=O)N2CCN=C2Cc2ccccc2)cc1C`: the B-score was -3.8 (inactive). In the case of `Cc1cccc2c1N(CCOc1ccccc1)C(=O)C2=O` it was -0.18 (inactive); in that of `O=C(Nc1ccccc1Cl)Nn1cnnc1`, 1.92 (inactive); in that of `COc1ccccc1OCCCCCCN1CCN(C)CC1`, 1 (inactive). Then `CC12CCC(=O)N1C(C(=O)NCCN1C(=O)S/C(=C\c3ccccc3F)C1=O)CS2` (stereo not given), with 1.85 (inactive); and `CCOC(=O)CN1C(=O)C(=O)c2cc(C)ccc21`, with -1.78 (inactive).

Turning to `CN(C)CCOc1ccc(Cl)cc1C(C)(C)C`, the B-score is -4.91 (active). `COc1ccc(Nc2ncnc3sc(C)cc23)cc1`: the B-score was -6.13 (active).

Regarding `COc1ccccc1C(=O)NC(CCSC)C(=O)N1CCN(C/C=C/c2ccccc2)CC1` (stereo not given), the B-score was -1.22 (inactive). `CC(=O)c1cc(CN2CCC(C(=O)Nc3cccc(-c4cscn4)c3)CC2)cs1`: the B-score is -2.25 (inactive). As for `CC(Nc1nc(N2CCN(CCO)CC2)nc2ccccc12)c1ccccc1` (stereo not given), the B-score was -0.6 (inactive).
